High-throughput results: PubChem BioAssay, National Center for Advancing Translational Sciences (NCATS)
Pf growth 96h: Primary qHTS for delayed death inhibitors of the malarial parasite plastid, 96 hour incubation; P. falciparum luciferase reporter growth, 96 h; Potency, µM (top dose mostly 28.7 µM), for inactives: at the top dose activity change, negative = inhibition, usual class: inhibitors; 320,000 compounds, 6.9% hits; AID 504834, 2011; further: potency means the concentration at half of the fitted maximal effect
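Readout is luminescence from an integrated firefly luciferase in P. falciparum. Red cells, 2% hematocrit and 0.05% parasitemia final, were cultured with compound through two parasite generations (96 hours) at 37 C, 5% CO2.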
HCMV antiviral: qHTS Assay for inhibitors of the human cytomegalovirus (HCMV); AID 1259415, 2018; HFF cells, HCMV-luciferase reporter, 72 h; stronger effect = lower value; 410,000 compounds, 4.5% hits; activity change, negative = inhibition, % at 57.5 µM; in the data active means activity change below about -60%; inconclusive means no clear call, values can overlap the other calls; inactive means above about -39%
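Steps: HFFs plated, 16 h 37C; compounds added; HCMV-luciferase added to MOI 1 PFU/cell; 72 h 37C; OneGlo reagent, 5 min room temperature; luminescence read, normalized to controls.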
Giardia FBPA inh: qHTS Assay for Inhibitors of Fructose-1,6-bisphosphate Aldolase from Giardia Lamblia | A8B2U2 | purified Giardia FBPA | Potency, µM (top dose mostly 59.6 µM), inactives show at the highest dose activity, negative = inhibition, most hits filed as inhibitors | 290,000 compounds, 0.71% hits | AID 2451, 2010; further: potency means the concentration at half of the fitted maximal effect; nearly all actives have a fitted effect of over 55% in size
Target sequence (A8B2U2 whole entry, looked up): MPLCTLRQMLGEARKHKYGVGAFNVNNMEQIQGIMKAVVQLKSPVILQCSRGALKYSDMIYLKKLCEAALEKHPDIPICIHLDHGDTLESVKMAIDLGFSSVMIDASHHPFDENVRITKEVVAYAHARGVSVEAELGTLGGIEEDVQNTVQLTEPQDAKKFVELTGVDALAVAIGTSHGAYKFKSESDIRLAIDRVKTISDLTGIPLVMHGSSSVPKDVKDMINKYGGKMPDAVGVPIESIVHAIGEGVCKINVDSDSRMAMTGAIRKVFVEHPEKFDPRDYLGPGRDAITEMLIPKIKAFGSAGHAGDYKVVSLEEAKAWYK
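Giardia FBPA (40 nM reagent) was preincubated 10 min at RT with compound (up to 57.5 uM final), then substrate plus GAPDH/TPI/NAD/arsenate coupling system with diaphorase/resazurin was added; resorufin fluorescence (525/598 nm) was read after 20 min.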
Pf growth 48h: Primary qHTS for delayed death inhibitors of the malarial parasite plastid, 48 hour incubation. P. falciparum luciferase growth in erythrocytes, 48 h. 310,000 compounds, 5.9% hits. Potency, µM (top dose mostly 28.7 µM), for inactives: at the highest dose activity change, negative = inhibition, hits mostly inhibitors; further: potency means the concentration at half of the fitted maximal effect
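A one-generation exposure of luciferase-tagged malaria parasites in RPMI 1640/Albumax erythrocyte culture, 37 C and 5% CO2. Inhibition is inferred from decreased luminescence after adding detection reagent.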
Sm TGR block: qHTS Assay for the Inhibitors of Schistosoma Mansoni Peroxiredoxins. 360,000 compounds, 3% hits. purified TGR, DTNB reduction, TNB absorbance 405 nm. AID 485364, 2010. Potency, µM (top dose mostly 114 µM), without a hit: at the highest dose activity change, negative = inhibition, hits mostly inhibitors; further: potency means the concentration at half of the fitted maximal effect; nearly all actives have a fitted effect of over 60% in size
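Kinetic colorimetric format: TGR-catalysed, NADPH-driven DTNB reduction monitored via TNB absorbance. Enzyme dispensed at 20 nM; compound exposure 15 min at room temperature before reaction start.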
Starred values were filed as active, the others as inactive; i = inactive; ? = inconclusive; · = no result given; [ ] = dose if it differs, or a comment. An excerpt weighted towards active compounds, which were near 14% of everything screened. Unless noted, the call rests on the fitted dose curve; in most records, active means well fitted curve in the direction sought with a large enough effect; inconclusive means small, poorly fitted or top-dose-only effect, or another doubt; inactive means no such curve, though single readings can be large; an effect the other way counts as inactive or inconclusive. On the % scale 0 is the no-effect control and ±100 the full control effect.

SMILES	Pf growth 96h	HCMV antiviral	Giardia FBPA inh	Pf growth 48h	Sm TGR block
O=C(O)CCCN1C(=O)/C(=C\C(Cl)=C\c2ccccc2)SC1=S	?	-99*	-6%	9.3µM*	-13%
COc1ccc(S(=O)(=O)n2nc(OC(=O)c3ccco3)cc2N)cc1	?	58	3%	51%	22µM*
CC(=O)Nc1ccc2nc(C3CC3)n(Cc3ccc(Cl)cc3)c(=O)c2c1	36%	9	3%	127%	5%
c1ccc(-c2nc3ccccc3[nH]2)cc1	353%	73	10%	103%	4%
Cc1cc(C)nc(NCc2ccc(Cl)cc2)n1	0%	-15	5%	?	27%
O=C(Nc1cccc(Cl)c1N1CCCCC1)c1ccc(N2CCOCC2)c([N+](=O)[O-])c1	6.6µM*	-30	7%	-16%	6%
CC(=O)Nc1ccc(CN(C)c2c(C)nc3ccc(C(=O)N4CCN(C(=O)c5ccco5)CC4)cn23)cc1	·	-10	·	·	·
COc1cc(C(=O)Nc2ccc(NC(=O)c3ccccc3)nc2)cc(OC)c1OC	29%	2	3%	5.2µM*	-12%
OCC1OC(n2cnc3c(=S)nc[nH]c32)CC1O (stereo not drawn)	·	31	·	·	·
C[C@@H]1CN([C@H](C)CO)C(=O)CCCn2cc(nn2)CO[C@H]1CN(C)C(=O)Nc1ccc(F)cc1	·	-32	·	·	·
COc1ccc(NC(=O)CN(C)CC(=O)Nc2ccc(C)c(S(=O)(=O)N3CCCCC3)c2)cc1	?	-21	·	?	-7%
Cc1ccc2cc(C(c3nnnn3Cc3ccccc3)N3CCc4ccccc43)c(=O)[nH]c2c1C (stereo not drawn)	·	45	?	10µM*	?
NC1=NCC2c3ccccc3Cc3ccccc3N12 (stereo not drawn)	6.7µM*	·	-3%	?	·
Cc1nc(N2CCCCC2)sc1C(=O)c1ccc(SCCO)c([N+](=O)[O-])c1	4%	?	0%	-12%	2%
CCCC(=O)N(CCN1CCOCC1)c1nc2c(OC)ccc(OC)c2s1	36%	0	?	18%	-27%
CN1CCc2c(sc3nc(NN)n(Cc4ccccc4)c(=O)c23)C1	2.1µM*	?	-1%	3.7µM*	-31%
Cc1cc2cc(C)c3nnc(SCC(=O)N4CCN(C(=O)c5ccco5)CC4)n3c2cc1C	·	-73*	·	·	·
COCC1CCN(Cc2c(C(=O)N3CCc4ccccc4C3)nc3ccc(Cl)cn23)C1 (stereo not drawn)	?	35	·	?	20µM*
O=C1COc2ccc(S(=O)(=O)CCC(=O)N3CCN(c4cccc(Cl)c4)CC3)cc2N1	32%	-35	8%	-14%	-13%
O=[N+]([O-])c1ccccc1S(=O)(=O)N1CCN(Cc2ccccc2)CC1	-5%	7	-30%	3%	1%
Clc1cncc(Cl)c1NNc1c2ccccc2nc2ccccc12	25%	-5	-1%	2.9µM*	-24%
Cc1ccc(OCCNC(=O)C(C)SCC(=O)Nc2ccc(F)cc2)cc1 (stereo not drawn)	·	-9	·	·	·
O=C(C[n+]1ccc2ccccc2c1)c1ccccc1	9.3µM*	12	-7%	?	0%
COc1ccc(C(=O)N/N=C(/C)c2ccc(N3CCCCC3)cc2)cc1	13%	47	1%	-2%	1%
O=C(Nc1ccc(F)cc1)c1cccc2c1C(=O)N(CC1CCCO1)C2 (stereo not drawn)	25%	-6	-1%	?	-26%
SMILES	Pf growth 96h	HCMV antiviral	Giardia FBPA inh	Pf growth 48h	Sm TGR block
CC(=O)N1CCc2cc(C(=O)CN3CCN(C(=O)c4ccco4)CC3)ccc21	?	·	-29%	·	14µM*
COc1ccc(Cc2c(C(C)(C)C)nc3c(C)cc(Br)cn23)c(C)c1	·	-31	·	·	·
CCN(CC)CCNCc1cc(Cl)ccc1OCc1ccccc1F	0%	-20	-5%	5.9µM*	·
COc1ccccc1OCCNC(=O)c1ccc(NC(=O)CC2SC(N3CCCC3)=NC2=O)cc1 (stereo not drawn)	·	-4	·	·	·
CCC(=O)N1CCc2cc(S(=O)(=O)NCCC(=O)NCc3ccccc3OC)ccc21	?	8	·	4%	-3%
CCCN(C(=O)c1cn(C)c(=O)c2ccccc12)c1ccccc1C	33%	38	-1%	·	-1%
CC1CCCN(c2cccc3c2S(=O)(=O)N(Cc2cccc(F)c2)[C@@H](C)[C@H](c2ccccc2)O3)C1 (stereo partly drawn)	·	-15	·	·	·
CN(C)c1nc(NCc2ccccc2)nc(SCC(=O)Nc2ccccc2)n1	?	?	-1%	?	-20%
O=C(Cc1ccccc1Cl)Nc1cccc(S(=O)(=O)N2CCOCC2)c1	?	-28	-1%	7%	-9%
COc1cccc(CNc2nc(NCc3ccccc3)nc3ccsc23)c1	·	-102*	·	·	·
COc1ccc(-n2nc(C(=O)NCc3ccc(F)cc3)c3c4ccccc4n(C)c3c2=O)cc1	·	13	·	·	0%
Cc1ccc(Cn2ccc(NC(=O)c3nn(C)cc3[N+](=O)[O-])n2)cc1	5%	-77*	2%	10%	-2%
CN(C)C1=NCCN1CCC1CCCC1	-18%	-19	-5%	-8%	-20%
CNC(=O)c1ccc(NC(=O)c2ccccc2OCc2c(C)noc2C)cc1	·	29	·	·	·
COc1ccccc1C(=O)NCCC(=O)N(C)CC(=O)Nc1ccc(N2CCOCC2)cc1	13%	-15	·	0%	1%
COc1ccc(NC(=O)CSc2ccc(-c3sc(C)nc3C)nn2)cc1OC	13µM*	-26	·	?	-19%
COc1cccc(C2c3c(-c4cc(Cl)c(C)cc4O)n[nH]c3C(=O)N2Cc2cccnc2)c1 (stereo not drawn)	6.6µM*	6	-4%	·	0%
CC(C)(C)c1ccc(Oc2nc3ccccn3c(=O)c2/C=C(\C#N)c2nc3ccccc3s2)cc1	·	6	·	·	3.2µM*
CCc1ccccc1NC(=O)CN(C)S(=O)(=O)c1cccc2nsnc12	·	-17	·	·	-8%
COc1ccc(N2CCOCC2)c(NC(=O)c2ccc3c(c2)OCO3)c1	0%	-30	-3%	-9%	-3%
COc1cc(-c2cc(OC)c3c(C)oc(C)c3c(=O)c2)ccc1OC(=O)c1ccccc1F	·	116	·	·	-1%
CCOc1cc2c(cc1OCC)-n1cccc1C(c1ccc(F)cc1)NC2 (stereo not drawn)	20%	-16	-11%	?	-6%
C=CCOc1ccc(C2NC(=O)c3ccccc3O2)cc1OC (stereo not drawn)	·	-11	·	·	·
COc1cc(OC)c(OC)cc1CN1CCc2nc(N3CCN(C)CC3)ncc2C1	·	1	·	·	40µM*
COCOc1cc(OC)ccc1C(=O)/C=C\c1ccc2c(c1)OCO2	·	·	-11%[12.9 µM]	·	·
COc1ccccc1/C=C/C(=O)Nc1ccc2c(c1)OCCO2	13µM*	42	-24%	327%	-2%
